Data: paper PMC12350791

Legend:
Experiment in all cases: cross-linking mass spectrometry
Settings in all cases: DSBSO, in cells or nuclear extract, not told apart
USP39 = USP39 (UniProt Q53GS9)
SF1 = SF1 (UniProt Q15637)
SF3A1 = SF3A1 (UniProt Q15459)
SF3B3 = SF3B3 (UniProt Q15393)
SF3B2 = SF3B2 (UniProt Q13435)
SMC4 = SMC4 (UniProt Q9NTJ3)
SNRPD1 = SNRPD1 (UniProt P62314)
SNRPD3 = SNRPD3 (UniProt P62318)
SNU13 = SNU13 (UniProt P55769)
SPC25 = SPC25 (UniProt Q9HBM1)
SPG11 = SPG11 (UniProt Q96JI7)
STAT5B = STAT5B (UniProt P51692)
STK24 = STK24 (UniProt Q9Y6E0)
SYMPK = SYMPK (UniProt Q92797)
THOC1 = THOC1 (UniProt Q96FV9)
THOC3 = THOC3 (UniProt Q96J01)
THOC7 = THOC7 (UniProt Q6I9Y2)
THRAP3 = THRAP3 (UniProt Q9Y2W1)
TMED2 = TMED2 (UniProt Q15363)
TMED4 = TMED4 (UniProt Q7Z7H5)
TMED7 = TMED7 (UniProt Q9Y3B3)
TMED9 = TMED9 (UniProt Q9BVK6)
TSNAX = TSNAX (UniProt Q99598)
TXLNG = TXLNG (UniProt Q9NUQ3)
UBE2I = UBE2I (UniProt P63279)
UQCRC2 = UQCRC2 (UniProt P22695)
UXT = UXT (UniProt Q9UBK9)
VIRMA = VIRMA (UniProt Q69YN4)
VPS35 = VPS35 (UniProt Q96QK1)
YWHAB = YWHAB (UniProt P31946)
YWHAG = YWHAG (UniProt P61981)
YWHAH = YWHAH (UniProt Q04917)
YWHAZ = YWHAZ (UniProt P63104)
ZC3H4 = ZC3H4 (UniProt Q9UPT8)

TMED10, P49755, sequence (P49755 whole entry): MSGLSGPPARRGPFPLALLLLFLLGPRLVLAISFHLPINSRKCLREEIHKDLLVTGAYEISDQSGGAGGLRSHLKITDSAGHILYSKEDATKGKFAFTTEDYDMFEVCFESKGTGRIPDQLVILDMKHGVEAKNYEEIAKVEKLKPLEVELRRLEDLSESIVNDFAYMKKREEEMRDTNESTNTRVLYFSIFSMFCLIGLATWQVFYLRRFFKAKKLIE
TMED2, Q15363, sequence (Q15363 whole entry): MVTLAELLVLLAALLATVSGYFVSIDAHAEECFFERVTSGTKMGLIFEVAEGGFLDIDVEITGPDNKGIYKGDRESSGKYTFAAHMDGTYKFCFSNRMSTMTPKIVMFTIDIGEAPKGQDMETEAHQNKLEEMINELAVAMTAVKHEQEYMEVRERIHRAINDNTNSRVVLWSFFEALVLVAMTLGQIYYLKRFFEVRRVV
SF3A1, sequence (Q15459 whole entry): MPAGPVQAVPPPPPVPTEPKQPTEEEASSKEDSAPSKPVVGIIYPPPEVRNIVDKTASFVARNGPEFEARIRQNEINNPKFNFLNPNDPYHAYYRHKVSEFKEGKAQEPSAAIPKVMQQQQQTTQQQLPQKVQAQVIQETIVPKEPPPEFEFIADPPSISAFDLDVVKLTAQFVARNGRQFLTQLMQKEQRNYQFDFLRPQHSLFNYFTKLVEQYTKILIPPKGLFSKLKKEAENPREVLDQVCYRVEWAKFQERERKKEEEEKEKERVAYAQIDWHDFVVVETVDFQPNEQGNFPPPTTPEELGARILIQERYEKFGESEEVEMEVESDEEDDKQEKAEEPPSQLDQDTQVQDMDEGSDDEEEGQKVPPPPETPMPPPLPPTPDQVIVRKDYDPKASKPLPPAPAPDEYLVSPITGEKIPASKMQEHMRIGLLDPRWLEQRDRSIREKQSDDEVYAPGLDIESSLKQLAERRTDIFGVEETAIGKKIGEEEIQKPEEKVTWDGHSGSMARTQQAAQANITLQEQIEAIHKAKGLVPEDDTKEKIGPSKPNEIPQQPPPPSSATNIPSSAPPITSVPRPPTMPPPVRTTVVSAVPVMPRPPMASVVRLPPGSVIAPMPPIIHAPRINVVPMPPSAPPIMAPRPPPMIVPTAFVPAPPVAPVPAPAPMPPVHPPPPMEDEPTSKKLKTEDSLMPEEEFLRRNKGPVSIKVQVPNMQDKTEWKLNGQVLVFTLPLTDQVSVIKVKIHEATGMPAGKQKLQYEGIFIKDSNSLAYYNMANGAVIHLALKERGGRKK
SF3B2, sequence (Q13435 whole entry): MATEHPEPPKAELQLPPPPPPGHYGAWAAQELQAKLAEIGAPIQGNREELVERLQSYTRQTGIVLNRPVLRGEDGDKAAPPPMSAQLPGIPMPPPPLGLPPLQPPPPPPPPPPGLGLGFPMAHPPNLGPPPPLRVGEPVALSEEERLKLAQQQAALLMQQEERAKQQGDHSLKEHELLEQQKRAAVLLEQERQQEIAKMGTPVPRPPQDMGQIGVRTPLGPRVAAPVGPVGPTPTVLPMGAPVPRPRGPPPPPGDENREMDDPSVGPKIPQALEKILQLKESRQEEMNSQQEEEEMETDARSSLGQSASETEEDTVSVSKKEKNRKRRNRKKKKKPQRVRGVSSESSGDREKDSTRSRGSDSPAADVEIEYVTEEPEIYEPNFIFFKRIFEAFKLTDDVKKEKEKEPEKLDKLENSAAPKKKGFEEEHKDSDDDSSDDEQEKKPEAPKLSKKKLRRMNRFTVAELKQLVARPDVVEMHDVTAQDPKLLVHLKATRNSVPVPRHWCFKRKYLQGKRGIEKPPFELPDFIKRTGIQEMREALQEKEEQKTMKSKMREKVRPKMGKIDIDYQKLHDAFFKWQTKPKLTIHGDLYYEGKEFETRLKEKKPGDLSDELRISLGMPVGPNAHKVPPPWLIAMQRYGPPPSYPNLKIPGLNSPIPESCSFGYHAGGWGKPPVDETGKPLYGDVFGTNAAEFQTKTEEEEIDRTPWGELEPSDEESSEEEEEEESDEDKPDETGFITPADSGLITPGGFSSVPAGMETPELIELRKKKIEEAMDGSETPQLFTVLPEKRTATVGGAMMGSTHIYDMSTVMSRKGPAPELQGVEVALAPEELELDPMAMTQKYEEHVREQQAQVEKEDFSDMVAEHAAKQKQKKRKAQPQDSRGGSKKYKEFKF
SF3B2, Q13435, sequence (Q13435 whole entry): as above
SF3A3, Q12874, sequence (Q12874 whole entry): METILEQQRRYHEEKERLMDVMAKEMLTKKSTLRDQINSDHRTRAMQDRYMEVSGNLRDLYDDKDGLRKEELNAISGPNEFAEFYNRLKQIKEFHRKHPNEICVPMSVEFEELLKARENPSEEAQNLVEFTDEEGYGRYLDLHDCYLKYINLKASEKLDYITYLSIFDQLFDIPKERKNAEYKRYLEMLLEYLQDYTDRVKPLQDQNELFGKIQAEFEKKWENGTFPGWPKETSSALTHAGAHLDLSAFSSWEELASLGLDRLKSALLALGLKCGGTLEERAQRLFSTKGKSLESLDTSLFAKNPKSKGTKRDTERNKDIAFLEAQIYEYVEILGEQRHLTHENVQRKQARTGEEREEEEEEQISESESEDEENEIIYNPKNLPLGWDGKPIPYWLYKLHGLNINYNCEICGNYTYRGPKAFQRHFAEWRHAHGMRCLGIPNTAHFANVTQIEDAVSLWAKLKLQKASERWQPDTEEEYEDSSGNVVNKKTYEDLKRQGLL
THOC5, Q13769, sequence (Q13769 whole entry): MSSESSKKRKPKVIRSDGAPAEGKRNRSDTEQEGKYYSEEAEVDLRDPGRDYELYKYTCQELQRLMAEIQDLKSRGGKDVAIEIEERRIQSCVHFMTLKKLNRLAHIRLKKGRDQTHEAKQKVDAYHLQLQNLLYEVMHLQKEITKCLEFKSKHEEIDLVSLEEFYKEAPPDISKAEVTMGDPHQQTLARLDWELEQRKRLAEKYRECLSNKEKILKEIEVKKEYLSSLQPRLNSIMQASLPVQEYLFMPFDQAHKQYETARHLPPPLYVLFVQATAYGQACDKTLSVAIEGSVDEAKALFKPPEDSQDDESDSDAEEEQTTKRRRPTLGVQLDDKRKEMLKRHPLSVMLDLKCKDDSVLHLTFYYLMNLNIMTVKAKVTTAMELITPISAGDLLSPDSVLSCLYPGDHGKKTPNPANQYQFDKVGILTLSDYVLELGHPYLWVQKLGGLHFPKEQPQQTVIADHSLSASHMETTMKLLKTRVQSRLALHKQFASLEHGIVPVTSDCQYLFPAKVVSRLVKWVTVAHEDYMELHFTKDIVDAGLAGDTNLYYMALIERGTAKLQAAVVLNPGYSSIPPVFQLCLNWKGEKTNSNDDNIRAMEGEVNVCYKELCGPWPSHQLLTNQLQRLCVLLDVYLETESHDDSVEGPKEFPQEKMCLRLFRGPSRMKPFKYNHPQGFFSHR
TMED4, sequence (Q7Z7H5 whole entry): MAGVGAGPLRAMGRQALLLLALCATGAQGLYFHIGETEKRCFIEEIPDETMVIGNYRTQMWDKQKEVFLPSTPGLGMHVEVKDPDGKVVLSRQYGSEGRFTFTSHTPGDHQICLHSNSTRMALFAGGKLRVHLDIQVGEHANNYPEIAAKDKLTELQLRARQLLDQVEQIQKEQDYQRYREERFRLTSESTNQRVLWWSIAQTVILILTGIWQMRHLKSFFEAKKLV
YWHAZ, sequence (P63104 whole entry): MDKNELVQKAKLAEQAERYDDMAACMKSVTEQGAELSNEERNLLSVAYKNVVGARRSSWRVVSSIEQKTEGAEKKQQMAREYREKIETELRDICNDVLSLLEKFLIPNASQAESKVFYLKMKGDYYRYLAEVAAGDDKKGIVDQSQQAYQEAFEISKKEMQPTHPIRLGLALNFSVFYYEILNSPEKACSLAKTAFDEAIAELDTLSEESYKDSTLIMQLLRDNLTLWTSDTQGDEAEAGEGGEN
STK24, sequence (Q9Y6E0 whole entry): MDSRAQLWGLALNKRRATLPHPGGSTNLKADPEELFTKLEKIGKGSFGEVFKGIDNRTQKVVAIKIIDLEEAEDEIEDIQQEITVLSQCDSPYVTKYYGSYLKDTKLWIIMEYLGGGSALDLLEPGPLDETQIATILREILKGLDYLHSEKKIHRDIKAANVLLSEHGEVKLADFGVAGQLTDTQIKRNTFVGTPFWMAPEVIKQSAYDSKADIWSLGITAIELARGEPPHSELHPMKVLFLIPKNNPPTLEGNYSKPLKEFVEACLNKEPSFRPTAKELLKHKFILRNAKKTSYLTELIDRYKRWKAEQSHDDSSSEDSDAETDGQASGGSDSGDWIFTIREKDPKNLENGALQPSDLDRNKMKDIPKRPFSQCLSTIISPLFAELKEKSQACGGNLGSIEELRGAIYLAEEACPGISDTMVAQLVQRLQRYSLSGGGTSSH
UXT, sequence (Q9UBK9 whole entry): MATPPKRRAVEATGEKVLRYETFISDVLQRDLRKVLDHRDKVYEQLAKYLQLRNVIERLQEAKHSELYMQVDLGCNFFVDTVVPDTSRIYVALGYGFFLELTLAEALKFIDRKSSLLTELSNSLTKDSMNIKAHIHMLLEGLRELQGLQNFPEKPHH
TMED2, sequence (Q15363 whole entry): as the sequence (Q15363 whole entry) above
SNU13, sequence (P55769 whole entry): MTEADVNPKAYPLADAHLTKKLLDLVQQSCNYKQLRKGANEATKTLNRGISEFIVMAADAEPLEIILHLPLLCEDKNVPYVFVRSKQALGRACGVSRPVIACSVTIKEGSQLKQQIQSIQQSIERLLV
SNRPD3, sequence (P62318 whole entry): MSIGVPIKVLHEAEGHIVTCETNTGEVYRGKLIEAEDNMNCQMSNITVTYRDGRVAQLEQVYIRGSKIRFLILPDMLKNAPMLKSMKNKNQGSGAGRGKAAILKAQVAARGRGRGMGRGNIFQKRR
YWHAZ, P63104, sequence (P63104 whole entry): as the sequence (P63104 whole entry) above

Substance: EFTUD2, Q15029
- cross-linked residues (USP39): K646 - K308

Substance: IREB2, P48200
- cross-linked residues (SF1): K530 - K169

Substance: SF3A2, Q15428
- cross-linked residues (SF3A1): K190 - K264

Substance: SF3B2, Q13435
- cross-linked residues (SF3A1): K275 - K55
- cross-linked residues (SF3B3): K486 - K965

Substance: SF3B1, O75533
- cross-linked residues (SF3B2): K1292 - K486

Substance: SF3A3, Q12874
- cross-linked residues (SF3B2): K69 - K280
- cross-linked residues (SF3B3): K496 - K974

Substance: NCAPH, Q15003
- cross-linked residues (SMC4): K725 - K99

Substance: SNRPB, P14678
- cross-linked residues (SNRPD1): K54 - K44

Substance: SNRPC, P09234
- cross-linked residues (SNRPD3): K52 - K78

Substance: PRPF6, O94906
- cross-linked residues (SNU13): K775 - K113

Substance: TBC1D9B, Q66K14
- cross-linked residues (SPC25): K1066 - K90

Substance: RPS16, P62249
- cross-linked residues (SPG11): K60 - K942

Substance: STAT5A, P42229
- cross-linked residues (STAT5B): K86 - K86

Substance: PDCD10, Q9BUL8
- cross-linked residues (STK24): K70 - K347

Substance: CSTF2, P33240
- cross-linked residues (SYMPK): K189 - K490

Substance: THOC7, Q6I9Y2
- cross-linked residues (THOC1): K32 - S2

Substance: THOC5, Q13769
- cross-linked residues (THOC3): K223 - K171
- cross-linked residues (THOC7): K223 - K159

Substance: NDUFAF2, Q8N183
- cross-linked residues (THRAP3): K57 - K668

Substance: TMED10, P49755
- cross-linked residues (TMED2): K145 - K129
- cross-linked residues (TMED4): K145 - K152
- cross-linked residues (TMED7): K169 - K91

Substance: TMED2, Q15363
- cross-linked residues (TMED4): K129 - K152
- cross-linked residues (TMED9): K129 - K160

Substance: TSN, Q15631
- cross-linked residues (TSNAX): K219 - K269

Substance: TXLNA, P40222
- cross-linked residues (TXLNG): K216 - K191

Substance: RANBP2, P49792
- cross-linked residues (UBE2I): K2687 - K49

Substance: COX5B, P10606
- cross-linked residues (UQCRC2): K57 - K23

Substance: PDRG1, Q9NUG6
- cross-linked residues (UXT): K36 - K48

Substance: WTAP, Q15007
- cross-linked residues (VIRMA): K268 - K399

Substance: ZC3H13, Q5T200
- cross-linked residues (VIRMA): K1535 - K576

Substance: VPS26A, O75436
- cross-linked residues (VPS35): K30 - K44

Substance: YWHAQ, P27348
- cross-linked residues (YWHAB): K85 - K11

Substance: YWHAB, P31946
- cross-linked residues (YWHAG): K87 - K10

Substance: YWHAZ, P63104
- cross-linked residues (YWHAH): K9 - K91

Substance: YWHAG, P61981
- cross-linked residues (YWHAZ): K77 - K9

Substance: YWHAE, P62258
- cross-linked residues (YWHAZ): K12 - K68

Substance: WDR82, Q6UXN9
- cross-linked residues (ZC3H4): K181 - K935
